Laboratory results taken from the supplement of paper PMC10338343.
± gives the standard deviation.

Tested on: MILI (PIWIL2) piRISC loaded with L1MC piRNA (26 nt)
Assay: pre-steady-state target cleavage rate (min^-1); guide: L1MC piRNA 5'p-UAACUAAAUACUAUGCAAGCUGUAGG; MIWI and MILI are mouse PIWI proteins and EfPiwi is from a freshwater sponge; tags in brackets are library labels; higher = faster piRNA-guided slicing of the target
Details: auxiliary factor: 500 nM mouse GTSF1
In short: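 A transcribed, DNA-blocked target RNA library (0.1 nM) and 1 nM active affinity-purified piRISC bearing one synthetic guide were incubated in HEPES–potassium acetate buffer at 33 °C for 0–8 or 0–960 min, either with or without 500 nM GTSF1 partner protein. Uncleaved targets were sequenced, normalised to depth and to weakly complementary targets, and pooled over three trials, with k3 capped at 0.0001 min^-1. The pre-steady-state cleavage rate was derived with a burst-and-steady-state fit.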

Row | Sequence | pre-steady-state target cleavage rate
1 | UCCUGCUACAGCUUGCAUAGUAUUUCGUUA | 0.132 ± 0.033
2 | UCCUGGAUGUCGAACGUUAGUUUUUAGAUA | < 0.0001
3 | UCCUGGAUCAGCUUGGUUAGUAUUUACAAA | 0.00756 ± 0.0052
4 | UCCUGGAUGUCCUUCCAUAGUAUUUAGUUA | 0.0223 ± 0.008
5 | UCCUGGAACAGCUUGCAUAGUAAAAUCAAA | 0.0152 ± 0.008
6 | UCCUGGAUGAGCUUGCAUAGUCAUUUAGUUA | 0.00477 ± 0.0039
7 | UCCUGGAUCAGCUUGCAAUGUAUUUAGAAA | 0.0496 ± 0.013
8 | UCCUGGUAGAGCUUCCAUAGUAUUUAGUUA | 0.0967 ± 0.033
9 | UCCUGGAUCAGCUUGCAUAGUAUAAUCAAA | 0.0782 ± 0.019
10 | UCCUCCAACAGCUUGCAUAGUAUUUUGUUA | 0.108 ± 0.019
11 | UCCUGGAUGUCGAAGCAUAGUAUUUAGUAUA | 0.0394 ± 0.0091
12 | UCCUGGAACAGCAUGCAUAGUAUUUUCAAA | 0.066 ± 0.018
13 | UCCUCCUACAGCUUGCAUUCUAUUUACAAA | 0.0257 ± 0.0099
